A short description of test [1]: qHTS for Inhibitors of the Functional Ribonucleoprotein Complex (vRNP) of Lassa (LASV) Arenavirus: LASV Primary Screen - GLuc reporter signal (AID 1347082; calls by dose curve; tested in HEK293 reporter line; further: nearly all actives have a fitted effect of over 60% in size; on activity change, negative = inhibition: series mostly up to about 57 µM).
Test [2] can be described thus: qHTS for Inhibitors of the Functional Ribonucleoprotein Complex (vRNP) of Lassa (LASV) Arenavirus: Viability assay - alamar blue signal for LASV Primary Screen (AID 1347083; calls by dose curve; tested in HEK293 reporter line; further: nearly all actives have a fitted effect of over 80% in size; on activity change, negative = reduced viability: series mostly up to about 57 µM). (In general: qHTS replaces the single test concentration by a dilution series.)
Test [3] can be described thus: qHTS for Inhibitors of the Functional Ribonucleoprotein Complex (vRNP) of Lymphocytic Choriomeningitis Arenaviruses (LCMV): Viability assay - alamar blue signal for LCMV Primary Screen (AID 1347085; calls by dose curve; tested in HEK293 reporter line; further: nearly all actives have a fitted effect of over 80% in size; on activity change, negative = lower viability: series mostly up to about 57 µM).
The target of test [4] is Nucleoprotein (Lymphocytic choriomeningitis virus (strain Armstrong)) (UniProt P09992). The test can be described thus: qHTS for Inhibitors of the Functional Ribonucleoprotein Complex (vRNP) of Lymphocytic Choriomeningitis Arenaviruses (LCMV): LCMV Primary Screen - GLuc reporter signal (AID 1347086). Further: nearly all actives have a fitted effect of over 70% in size. On activity change, negative = inhibition: series mostly up to about 57 µM.

Inconclusive results are not listed. Unmarked numbers belong to inactive results. Calls of active or inactive are those of the source. Unless noted, the call rests on the fitted dose curve.
On the % scale 0 is the no-effect control and ±100 the full control effect; potency means the concentration at half of the fitted maximal effect.

Chain of Nucleoprotein (Lymphocytic choriomeningitis virus (strain Armstrong)) (P09992 whole entry, looked up): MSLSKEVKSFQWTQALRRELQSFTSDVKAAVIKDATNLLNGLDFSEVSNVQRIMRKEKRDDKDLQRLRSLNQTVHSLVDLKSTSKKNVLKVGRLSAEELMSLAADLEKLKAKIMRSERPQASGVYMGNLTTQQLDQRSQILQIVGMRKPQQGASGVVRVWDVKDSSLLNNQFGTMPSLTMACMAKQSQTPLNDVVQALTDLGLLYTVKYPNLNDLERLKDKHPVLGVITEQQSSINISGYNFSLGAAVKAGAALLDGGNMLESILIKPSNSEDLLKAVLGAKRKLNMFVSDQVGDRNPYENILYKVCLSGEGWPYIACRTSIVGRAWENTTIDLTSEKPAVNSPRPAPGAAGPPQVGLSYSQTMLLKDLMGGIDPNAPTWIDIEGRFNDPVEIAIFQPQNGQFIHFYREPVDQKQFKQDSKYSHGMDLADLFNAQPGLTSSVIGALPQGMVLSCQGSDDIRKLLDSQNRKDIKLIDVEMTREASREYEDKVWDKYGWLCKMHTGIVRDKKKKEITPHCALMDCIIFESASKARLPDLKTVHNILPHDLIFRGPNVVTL

Take `C[C@@H](C[C@@H](O)[C@H](O)C(C)(C)O)[C@@H]1CC[C@]2(C)C3=CC[C@H]4C(C)(C)C(=O)CC[C@]4(C)[C@H]3CC[C@@]12C`: the Potency entry in test [1], in test [2], in test [3] and in test [4] was “inactive” in each case.
Turning to `C=C1[C@H]2O[C@H]2[C@@H](OC(C)=O)[C@@]2(C)[C@@H](OC(C)=O)C[C@@H](OC(C)=O)[C@@](C)(O)[C@@H]2[C@@H](OC(C)=O)[C@@]2(O)[C@@H](C)C(=O)O[C@H]2[C@H]1Cl`, the Potency result in test [1], in test [2], in test [3] and in test [4] was “inactive” throughout.
On to `COc1ccc2c(=O)c(-c3ccccc3)c(C)oc2c1`, for which the Potency entry in test [1], in test [2], in test [3] and in test [4] was “inactive” in each case.
Turning to `O=C(O)CCC[C@H](O)\C=C/C=C/C=C/[C@H](O)C/C=C\CCCCCO`, the activity change, negative = inhibition in test [1] was 12% [at 0.757 µM]; in test [4], -1.08% [at 0.757 µM]. Further, the activity change, negative = reduced viability in test [2] is 2.93% [at 0.757 µM]. For the same compound, the activity change, negative = lower viability in test [3] is -25.2% [at 0.757 µM].
As to `CC(O)C1C(=O)N2C(C(=O)O)=C(SC3CNC(C(=O)N(C)C)C3)C(C)C12` (stereo unspecified), the Potency result in test [1], in test [2], in test [3] and in test [4] was “inactive” throughout.
Turning to `COc1cc(OC)c2c(-c3ccccc3)cc(=O)oc2c1`, the Potency result in test [1], in test [2], in test [3] and in test [4] was “inactive” each time.
For `C=CCc1c(OC)ccc2ccc(=O)oc12`, the Potency result in test [1], in test [2], in test [3] and in test [4] was “inactive” throughout.
Take `CC(=O)Oc1ccc2c(C)cc(=O)oc2c1`: the Potency entry in test [1], in test [2], in test [3] and in test [4] was “inactive” each time.
`CC(C)(O)c1ccc2c(c1)CCC1C(C)(C(=O)O)CCCC21C` (stereo unspecified): the Potency result in test [1], in test [2], in test [3] and in test [4] was “inactive” throughout.
Take `CC(C)=CCCC1(C)C=Cc2c(c(C)cc3c2[nH]c2cc(O)ccc23)O1` (stereo unspecified): the Potency result in test [1], in test [2], in test [3] and in test [4] was “inactive” throughout.
Regarding `NCC(O)C1CCCCCCC1` (stereo unspecified), the Potency result in test [1], in test [2], in test [3] and in test [4] was “inactive” in each case.
As to `COC1C(O)C(CO)OC1n1cnc2c(=O)[nH]c(N)nc21` (stereo unspecified), the Potency entry in test [1], in test [2], in test [3] and in test [4] was “inactive” each time.
With `CC1(C)C=C2[C@H]3CC[C@@H]4[C@@]5(C)CCC(=O)C(C)(C)[C@@H]5CC[C@@]4(C)[C@]3(C)CC[C@@]2(C(=O)O)CC1`, the Potency entry in test [1], in test [2], in test [3] and in test [4] was “inactive” in each case.
`C/C=C(/C)C(=O)O[C@@H]1c2cc3c(c4c2[C@@]2(CO4)C(=O)C(OC)=C(OC)C=C2C[C@@H](C)[C@H]1C)OCO3`: the Potency entry in test [1], in test [2], in test [3] and in test [4] was “inactive” throughout.
Regarding `CC(C)=CCC[C@](C)(O)C1CC[C@]2(C)C1[C@H](O)CC1[C@@]3(C)CC[C@H](O[C@@H]4O[C@H](CO)[C@@H](O)[C@H](O)[C@H]4O[C@@H]4O[C@H](CO)[C@@H](O)[C@H](O)[C@H]4O)C(C)(C)C3CC[C@]12C` (stereo partly specified), the Potency result in test [1], in test [2], in test [3] and in test [4] was “inactive” each time.
`O=C(O)c1ccccc1Cc1ccccc1`: the Potency entry in test [1], in test [2], in test [3] and in test [4] was “inactive” throughout.
In the case of `N[C@H](CSSC[C@@H](N)C(=O)O)C(=O)O`, the Potency result in test [1], in test [2], in test [3] and in test [4] was “inactive” each time.
Take `COc1cc2oc(=O)ccc2c(OC)c1CC(O)C(C)(C)O` (stereo unspecified): the Potency entry in test [1], in test [2], in test [3] and in test [4] was “inactive” each time.
Regarding `CC1CCC(=O)O1` (stereo unspecified), the Potency result in test [1], in test [2], in test [3] and in test [4] was “inactive” each time.
Consider `CC(=O)OC/C=C(\C)CCC=C(C)C`, for which the Potency result in test [1], in test [2], in test [3] and in test [4] was “inactive” throughout.
For the compound `CC(C)C[C@H](NC(=O)[C@@H](NC(=O)c1cccc(-c2ccccc2)n1)[C@@H](C)O)B(O)O`, the Potency was 685 nM (active) in test [1], 544 nM (active) in test [2], 1090 nM (active) in test [3] and 1090 nM (active) in test [4].
For the compound `CC(=O)CCc1ccc(O)cc1`, the Potency result in test [1], in test [2], in test [3] and in test [4] was “inactive” throughout.
Turning to `CCC(C)c1nccnc1OC` (stereo unspecified), the Potency entry in test [1], in test [2], in test [3] and in test [4] was “inactive” throughout.
On to `FC(F)c1nc2ccccc2n1-c1nc(N2CCOCC2)nc(N2CCOCC2)n1`, for which the Potency in test [1] is 8630 nM (active); in test [2], 3060 nM (active); in test [3], 13700 nM (active); in test [4], 19300 nM (active).
`C/C(=C/CCC(C)[C@H]1CC[C@@]2(C)C3=C(CC[C@]12C)[C@@]1(C)CCC(=O)C(C)(C)[C@@H]1CC3)C(=O)O` (stereo partly specified): the Potency result in test [1], in test [2], in test [3] and in test [4] was “inactive” throughout.
Regarding `CCCCCCCCC=O`, the Potency result in test [1], in test [2], in test [3] and in test [4] was “inactive” each time.
Turning to `N[C@@H](Cn1ccc(=O)c(O)c1)C(=O)O`, the Potency entry in test [1], in test [2], in test [3] and in test [4] was “inactive” throughout.
For the compound `CCOC(=O)c1c(C)cc(O)cc1O`, the Potency entry in test [1], in test [2], in test [3] and in test [4] was “inactive” in each case.
On to `CC(C)=CC(=O)O`, for which the Potency result in test [1], in test [2], in test [3] and in test [4] was “inactive” each time.

(Values after PubChem BioAssay (NCATS).)
